Assay results taken from PubChem BioAssay (NCI).
Compounds without any hit were thinned out: in the full panel of roughly 83,000, 20% have a hit.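 Step 1: grow cells in 96-well plates. Step 2: add test compound at a single concentration. Step 3: incubate 48 h. Step 4: record percent growth.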 Activity calls are given as the source filed them. Rule for the calls: active = growth percent below 10; inactive = the rest.

Each compound was assayed on HL-60(TB) leukemia (assay: NCI-60 one-dose screen, 48 h (100 = growth as untreated, 0 = no growth, -100 = all killed)). Details: 10 µM unless noted.
`COc1ccc(N2C(=O)CC(c3cc(OC)c(OC)c(OC)c3)C3C2=NC(=O)N3C)cc1` (centres undefined) was tested, and the growth was 107% (inactive).
In the case of `NC(=S)N/N=C(/c1cccs1)C1CC1`, the growth is reported as 79.9% (inactive).
With `COc1cnc2c(c1)C(=O)c1c-2n(CCCNC(C)C)c(=O)c2cc(F)ccc12` the growth was -38.7% (active).
`CCCC(C(=O)OCC)C(C)OC(=O)OCC` (centres undefined) was tested, and the growth was 87.8% (inactive).
In the case of `COc1ccc(-c2cc(Cc3cccs3)c(=O)n(Cn3cncn3)n2)cc1`, the growth is reported as 107% (inactive).
`O=[N+]([O-])c1cc(F)c2cccnc2c1O` was tested, and the growth was 72.9% (inactive).
For `CCn1c(SCCc2ccccc2)nnc1-c1nn(-c2ccc(Cl)cc2Cl)c(-c2ccc(Cl)cc2)c1C`, the growth was 67.8% (inactive).
With `C[C@@H](CO)[C@@H]1CC[C@]2(C(=O)N3CCN(C)CC3)CC[C@]3(C)[C@H](CC[C@@H]4[C@@]5(C)CC[C@H](O)C(C)(C)[C@@H]5CC[C@]43C)[C@@H]12` the growth was -46.9% (active).
`CC(=O)n1c(-c2ccc(Cl)cc2)nc2c(c1=O)C(c1ccc(Cl)cc1)c1sc3c(Cl)cccc3c1O2` (centres undefined) was tested, and the growth was -15.4% (active).
For `Cc1[nH]n(C(=O)c2ccncc2)c(=O)c1N=Nc1ccc(O)c(C(=O)O)c1`, the growth was 53.4% (inactive).
`CCCCCCCCCCCCCCCC[N+]1(CC)CCCC1` was tested, and the growth was -69.9% (active).
`Cc1cc(C(O)(c2ccc(Nc3ccccc3)cc2)c2ccc(Nc3ccc(S(=O)(=O)O)cc3)cc2)ccc1N` (centres undefined) was tested, and the growth was -7.9% (active).
For `CNCCCOc1c(Br)cc(CCNC(=O)/C(Cc2cc(Br)c(OC)c(Br)c2)=N/O)cc1Br`, the growth was -57.1% (active).
In the case of `c1ccc2c(c1)CCCc1nnc3nc4ccccc4n3c1-2`, the growth is reported as 34.2% (inactive).
